This is a sample that favours compounds with a hit; in the whole collection about 3.6% have one here.
Epigenetic derep: Quantitative High-Throughput Screen for Regulators of Epigenetic Control. murine LDR cells, GFP reporter derepression, 30 h. Potency, µM (top dose mostly 53.9 µM), for the others: top-dose GFP activation, actives largely listed as activators. 280,000 tested, 0.2% active; further: % of control where 0% means no effect; nearly all actives have a fitted effect of over 60% in size
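GFP-positive cell count by laser-scanning cytometry (objects 20–120 um) after 30 h, 37 C compound exposure of murine LDR cells; reporter is CMV-GFP integrated at a silenced locus, inducible by HDAC or DNMT inhibitors.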
KDM4E inh: qHTS Assay for Inhibitors of Human Jumonji Domain Containing 2E (JMJD2E); Potency, µM (highest dose often 57.1 µM), for the others: at the highest dose activity change, negative = inhibition, usual class: inhibitors; 230,000 tested, 1.6% active; JMJD2E catalytic domain, FDH-coupled NADH fluorescence (FDH is formaldehyde dehydrogenase); Lysine-specific demethylase 4E (Homo sapiens), B2RXH2; AID 2147, 2009; active means well fitted inhibition curve with a large enough effect, not every such curve was filed as active; inconclusive means small, poorly fitted or top-dose-only effect, or another doubt; inactive means no such curve, though single readings can be large or run the other way;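 further: 0% = wells with enzyme and -100% = buffer wells without enzyme; nearly all actives have a fitted effect of over 50% in size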
Target sequence (B2RXH2 1-337 limits assumed): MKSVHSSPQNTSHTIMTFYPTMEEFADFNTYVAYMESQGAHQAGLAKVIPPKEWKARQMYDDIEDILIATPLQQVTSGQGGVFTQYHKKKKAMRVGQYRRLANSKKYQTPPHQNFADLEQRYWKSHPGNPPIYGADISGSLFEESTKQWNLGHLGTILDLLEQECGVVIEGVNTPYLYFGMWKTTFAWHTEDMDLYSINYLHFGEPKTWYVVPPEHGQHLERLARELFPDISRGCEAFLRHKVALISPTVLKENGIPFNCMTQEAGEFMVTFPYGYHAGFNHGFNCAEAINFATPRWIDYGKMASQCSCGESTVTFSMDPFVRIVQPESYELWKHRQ
Sfp PPTase inh: qHTS Assay for Inhibitors of Bacillus subtilis Sfp phosphopantetheinyl transferase (PPTase) | 310,000 tested, 3.5% active | Potency, µM, for inactives: largest response in the series, negative = inhibition, most hits filed as inhibitors | 4'-phosphopantetheinyl transferase ffp (Bacillus subtilis), Q9F4F7 | Biochemical Sfp PPTase activity, qHTS | AID 1490, 2009;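 further: the enzyme is Sfp with the accession as filed and its product quenches rhodamine fluorescence; 0% = enzyme reaction without inhibitor and -100% = no enzyme wells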
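With Hepes-Na pH 7.6 buffer containing 10 mM MgCl2, Sfp (15 nM) modified BHQ-2-YbbR (12.5 uM) using rhodamine-CoA (5 uM). Two reads 30 minutes apart at 525/598 nm yielded each well's rate.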
NPSR antagonist: qHTS Assay for Antagonists of the Neuropeptide S Receptor: cAMP Signal Transduction. CHO-NPSR cells, cAMP TR-FRET, antagonist mode. Potency, µM (titrated, usually from 38.3 µM), inactives show at the top dose activity change, negative = inhibition, usual class: inhibitors. 220,000 tested, 1% active. AID 1461, 2008; further: on the % scale 0 is the no-effect control and ±100 the full control effect; nearly all actives have a fitted effect of over 50% in size
KAT2A inh: qHTS Assay for Inhibitors of GCN5L2 | Histone acetyltransferase KAT2A (Homo sapiens), Q92830 | GCN5L2 HAT assay, ThioGlo1 CoA-SH fluorescence | Potency, µM (highest dose often 58.9 µM), for inactives: at the highest dose activity change, negative = inhibition, usual class: inhibitors | 390,000 tested, 0.21% active; further: on the % scale 0 is the no-effect control and ±100 the full control effect
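Titration-based screen in which CoA formation is detected via maleimide probe ThioGlo1 (50uM) turning fluorescent on thiol reaction; substrates H3(1-25) 75uM and acetyl-CoA 70uM, GCN5L2 20nM, 20 min incubation at room temperature.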
IMPase Li inh: qHTS Assay for Identifying the Cell-Membrane Permeable IMPase Inhibitors: Potentiation with Lithium | CHO-M1 cells, IP1 TR-FRET (IP-One), carbachol + lithium | Potency, µM (series often up to 59.4 µM), for inactives: top-dose activity, negative = IMPase inhibition, usual class: inhibitors | 210,000 tested, 0.35% active;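 further: IP1 builds up when IMPase is blocked and the TR-FRET signal falls; plate controls were basal vehicle for no effect and high inhibitor control for full effect; nearly all actives have a fitted effect of over 50% in size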
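IP1 accumulation measured by competitive TR-FRET in lysed CHO-M1 cells after 30 min compound exposure at 37C, with a small lithium addition to potentiate weak responses. Hill-equation AC50 from ratio and donor-channel data.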
The depositor's hits bear a star; u = inconclusive; x = no result shown; ! = repeats disagree; [ ] = remark or other dose. Unless noted, the call rests on the fitted dose curve; in most records, active means well fitted curve in the direction sought with a large enough effect; inconclusive means small, poorly fitted or top-dose-only effect, or another doubt; inactive means no such curve, though single readings can be large; an effect the other way counts as inactive or inconclusive. Potency means the concentration at half of the fitted maximal effect.

SMILES | Epigenetic derep | KDM4E inh | Sfp PPTase inh | NPSR antagonist | KAT2A inh | IMPase Li inh
Cc1nc2c3cc(F)ccc3n(Cc3ccccc3F)c2s1 | 2% | 0% | 18µM* | -11% | -10% | 22%
Cc1cccc([N+](=O)[O-])c1C | x | x | x | x | x | -8%
CC(=O)C1=C(O)C(=O)N(c2ccc(O)cc2)C1c1ccccc1[N+](=O)[O-] (stereo unspecified) | x | x | 35µM* | x | -3% | x
Cc1cc(N)c2ccccc2[n+]1CCCCCCCCCCCCCC[n+]1c(C)cc(N)c2ccccc21 | 0% | -1% | x | 16µM* | x | 35%
COc1ccc(C(=S)N2CCN(C)CC2)cc1 | 0% | 0% | 25µM* | u | -16% | 15%[38.3 µM]
Cc1ccc(C(=O)Oc2csc(=S)n2C(=O)c2ccc(C)cc2)cc1 | 0% | u | 45µM* | -4%[46.1 µM] | -2% | 35%[38.3 µM]
NCCC[C@@H](CC(=O)N[C@@H]1CCNC[C@H]1C(=O)N[C@H](CC(=O)N[C@@H](CCC(=O)O)CC(=O)O)Cc1ccccc1)NC(=O)C[C@H](CO)NC(=O)[C@@H]1CCCC[C@H]1N | -1% | u | -8% | x | x | 1%
O=C1NC(=S)N/C1=C\c1cccc([N+](=O)[O-])c1 | 17% | 3% | 56µM* | 9%[46.1 µM] | -12% | 47%[38.3 µM]
NC(=S)NNC(=S)Nc1ccccc1 | -1% | -13% | 10µM* | -1% | -5% | 6%
Cc1ccc(-c2nc3cccnc3o2)cc1NC(=O)COc1ccc(Cl)cc1C | 1% | 9% | 4% | u | 2% | 6.3µM*
CC1(COc2ccc(CC3SC(=O)NC3=O)cc2)CCCCC1 (stereo unspecified) | 2% | -3% | 14% | x | 25µM*! | -7%
COc1cc(SC#N)ccc1N=Cc1c(C)[nH]n(-c2ccc(Cl)cc2)c1=O | 2% | -6% | 0% | u | -1% | 14%[38.3 µM]
Cn1cc(C(=O)Nc2ccc(F)c(Cl)c2)cn1 | -2% | -1% | -10% | 5% | -9% | -4%
Cc1nc(SCC(=O)Nc2ccc3c(c2)OCO3)c(C#N)c2c1CCCC2 | 0% | 4% | -12% | u | -4% | 46%[38.3 µM]
CCCSc1nc(C)c(-c2csc(C(C#N)=C3CCCC3)n2)cc1C#N | -1% | u | 71µM* | -16%[46.1 µM] | -28% | 3%[38.3 µM]
CC1(C)C(/C=C/C=C/C=C/C=C2\N(CCCCS(=O)(=O)O)c3ccc4ccccc4c3C2(C)C)=[N+](CCCCS(=O)(=O)[O-])c2ccc3ccccc3c21 | x | x | 50µM* | x | 10µM* | x
CCc1nnc(SC(CC)C(=O)Nc2ccc(OC)c(Cl)c2)c2cc3occc3n12 (stereo unspecified) | 1% | x | x | x | -4% | x
COc1ccc(CNC(=O)c2cc(-c3ccc(OC)c(OC)c3)nc3n[nH]c(-c4ccc(C)cc4)c23)cc1 | 5% | x | x | x | -1% | x
O=C(O)C1C2CCC(C2)C1C(=O)N1CCCC1 (stereo unspecified) | x | x | 45µM* | x | 2% | x
CN1CCN(C(=O)c2ccc3c(c2)NC(=O)/C(=C/c2ccccc2)S3)CC1 | x | x | -13% | x | -11% | x
CCC(CC)c1nnc(NC(=O)CS(=O)(=O)c2ccc(C)cc2)s1 | x | x | 28µM* | x | -5% | x
CC(C)=NNc1nc(-c2ccccc2)cs1 | -2% | -8% | 79µM* | 16% | -7% | -16%
Cc1cc(C)c[n+](-c2[nH]c(=O)sc2/C=N/N=C(\N)[S-])c1 | -2% | -14% | 25µM* | -15% | -14% | 5%
N#C/C(=C\c1ccc(O)c(O)c1)C(=O)NCCCc1ccccc1 | 4% | 3.2µM* | 63µM*! | u | -25% | 12%
COC(=O)/C(=C/c1cn(C)c2ccccc12)[N+](=O)[O-] | 1% | 2% | 56µM* | -27%[46.1 µM] | -1% | 2%
CCCOc1ccc(C2C(=O)N(C3CCCCCC3)CC(=O)N2CCCOCC)cc1OC (stereo unspecified) | 4% | x | x | x | -2% | x
